Polio RdRp inh: poliovirus RNA polymerase inhibition | poliovirus polymerase elongation, fluorescence polarization; active compounds read low | % elongation, % (compound at 16.7 µg/mL) | 0.66% of 150,000 active | AID 588519; in the data active means % elongation below about 90%
MbtI inh: MbtI salicylate synthase inhibition; 0.89% of 100,000 active; purified MbtI enzyme, fluorescence intensity read-out; P9WFX0; inhibition, % (no concentration beside the values); AID 493033; in the data active means inhibition mostly above about 56%, no sharp cut-off; inactive means mostly below about 77%
AID504770: E. coli YBA685 growth inhibition, screen for V. cholerae RctB inhibitors; AID 504770; z-score (concentration not given with the values); 0.27% of 130,000 active; E. coli YBA685 rctB-dependent plasmid, OD600 growth, 3 h; active compounds read low; in the data active means z-score below about -2, passing the limit was not always enough
MenB inh: inhibitors of Mycobacterium tuberculosis MenB enzyme | inhibition, % (test concentration not listed) | P9WNP5 | 0.43% of 100,000 active | MenB enzyme assay, absorbance read-out | AID 540299; in the data active means inhibition above about 21%, passing the limit was not always enough
Target sequence (P9WNP5 whole entry, looked up): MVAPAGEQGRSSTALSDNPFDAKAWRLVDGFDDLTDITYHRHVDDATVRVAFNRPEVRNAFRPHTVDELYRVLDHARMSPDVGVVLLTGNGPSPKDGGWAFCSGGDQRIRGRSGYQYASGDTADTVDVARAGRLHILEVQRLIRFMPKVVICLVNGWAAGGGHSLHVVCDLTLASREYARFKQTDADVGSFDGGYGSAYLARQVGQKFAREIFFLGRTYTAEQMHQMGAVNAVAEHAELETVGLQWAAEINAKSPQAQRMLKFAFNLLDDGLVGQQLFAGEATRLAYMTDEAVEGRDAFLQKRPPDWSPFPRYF
An asterisk follows results filed as active. Only some compounds are listed: those with a hit (about 1.5% of all), similar ones and a draw of the others.

Screening NC(=O)c1ccccc1NCC(=O)c1ccc(Cl)cc1 returned AID504770 -2.2*.
Screening CC(=O)Nc1ccc(OCC(O)CN2CCCC2)cc1 (stereo not given) returned AID504770 0.45.
`CC(=O)Nc1cc(NC(C)=O)c2nc(N)sc2c1` gave Polio RdRp inh 101, MbtI inh 8, AID504770 0.15 and MenB inh -19.
CCN(Cc1ccccc1)c1ncnc2c1cnn2-c1ccc(F)cc1 was read as Polio RdRp inh 109.
Cc1ccc(S(=O)(=O)/N=C2\C=C(Sc3ncn[nH]3)C(=O)c3ccccc32)cc1 was read as Polio RdRp inh 102, MbtI inh 86*, AID504770 1.5 and MenB inh -58.
Screening COc1ccc2o/c(=N\O)c(C(N)=O)cc2c1 returned Polio RdRp inh 102, MbtI inh 102*, AID504770 1.4 and MenB inh -81.
For CC(C)COc1ccc(C(=S)N2CCCCC2)cc1 the results were Polio RdRp inh 103, MbtI inh 54*, AID504770 0.85 and MenB inh -12.
Screening C=CCc1cccc(O)c1O returned Polio RdRp inh 101, MbtI inh 89* and AID504770 -0.05.
CSc1scc2c1C(=O)/C(=C/N(C)C)CC2 was read as Polio RdRp inh 63*, MbtI inh 21, AID504770 0.25 and MenB inh -25.
For COc1ccccc1-c1nn(CNc2ccccc2)c(=S)o1 the results were Polio RdRp inh 106, AID504770 0.35 and MenB inh 0.
Screening CCOC(=O)c1cc(C(=O)NCc2ccccc2)c(=O)[nH]c1C returned Polio RdRp inh 99, MbtI inh 1, AID504770 1.1 and MenB inh -5.
For O=C(COC(=O)/C=C/c1ccc(F)cc1)Nc1ncccn1 the results were Polio RdRp inh 84*, MbtI inh -4, AID504770 -0.15 and MenB inh -39.
`O=C(O)CCCS(=O)(=O)c1ccccc1` gave Polio RdRp inh 101, MbtI inh 10, AID504770 0.35 and MenB inh 35*.
O=C1CSC(=S)N1c1cccc(O)c1 was read as AID504770 -3.1*.
For Cc1cccc2nc(-c3ccccn3)c(Nc3ccc(F)cc3)n12 the results were Polio RdRp inh 120.
CCCCN(C)C(=O)Cn1nc(C)c2c(C)n(-c3ccccc3)nc2c1=O was read as Polio RdRp inh 103, MbtI inh -5, AID504770 0.45 and MenB inh -15.
For Nc1ccc2c(c1)nc1n2CCCCC1 the results were Polio RdRp inh 104, MbtI inh 105, AID504770 0.8 and MenB inh -28.
Nn1c(=S)[nH]nc(Cc2ccco2)c1=O was read as Polio RdRp inh 73*, AID504770 -0.95 and MenB inh -44.
For CCCNC(=O)c1ccc(NC(C)=O)cc1 the results were Polio RdRp inh 107, AID504770 0 and MenB inh -8.
O=C(COC(=O)c1ccco1)NCC1CCCO1 (stereo not given) was read as Polio RdRp inh 99, MbtI inh -3, AID504770 0 and MenB inh 35*.
Screening CC(C)OCC(O)CN (stereo not given) returned Polio RdRp inh 102, MbtI inh -1, AID504770 1.9 and MenB inh 32*.
For Cc1ccc(N2C(=O)C=CC2=O)cc1 the results were Polio RdRp inh 103, MbtI inh 100*, AID504770 -1.4 and MenB inh 7.
COc1ccc(CCCc2nnc(SCC(=O)Nc3ccc(C)c(C)c3)o2)cc1 was read as Polio RdRp inh 108.
COC(=O)COc1ccc(S(=O)(=O)Nc2ccc(C(F)(F)F)cc2)cc1 was read as Polio RdRp inh 98, MbtI inh -14, AID504770 -0.85 and MenB inh 0.
`O=C(NC1CCN(Cc2ccccc2)CC1)c1ccc(Cn2c(=O)c3ccccc3n(Cc3ccc(F)cc3)c2=O)cc1` gave Polio RdRp inh 104.
For Cc1ccc(C)c(OC(=O)CSc2nnc(-c3cccs3)o2)c1 the results were Polio RdRp inh 105.
Screening COc1ccc(-c2noc(N(C)CC(=O)Nc3cccc(OC)c3)n2)cc1 returned Polio RdRp inh 103, MbtI inh -9, AID504770 -0.7 and MenB inh -17.
N#Cc1c(-c2ccccc2)cc(-c2ccccc2)nc1SCC(O)CS(=O)(=O)Cc1ccccc1 (stereo not given) was read as Polio RdRp inh 80*.
Screening CCn1cc(C(=O)N2CCN(c3ccccc3)CC2)c(=O)c2cc(S(=O)(=O)N(C)C3CCCCC3)ccc21 returned Polio RdRp inh 68*.
Screening CC1=C(C)CC2C(=O)N(c3ccc(N4CCOCC4)cc3)C(=O)C2C1 (stereo not given) returned Polio RdRp inh 100, MbtI inh -3 and AID504770 0.75.
`Cn1c(=O)oc2cc(S(=O)(=O)N3CCC(C(=O)O)CC3)ccc21` gave AID504770 0.4.
`Clc1ccccc1C1=NC2=S(O1)OC(c1ccccc1Cl)=N2` gave Polio RdRp inh 96, MbtI inh 80*, AID504770 0.6 and MenB inh 6.
`CC(=O)c1ccc(NC(=O)CSc2ccc3nc(-c4ccccc4)cn3n2)cc1` gave Polio RdRp inh 108.
For CCOc1ccc(C2=C(C(C)=O)Sc3nnc(C)n3N2C(C)=O)cc1 the results were Polio RdRp inh 79*.
CCC(=O)Nc1cc(NC(=O)CC)cc(C(=O)O)c1 was read as Polio RdRp inh 97, MbtI inh -2, AID504770 0.2 and MenB inh -2.
N#CC1=C2SCN(C3CCCCC3)CN2C(=O)CC1c1ccc(F)cc1 (stereo not given) was read as Polio RdRp inh 84*.
`Cc1cccc(N2C(=O)CC(Sc3ncn[nH]3)C2=O)c1` (stereo not given) gave Polio RdRp inh 97, MbtI inh 99*, AID504770 0.05 and MenB inh 10.
For O=c1oc2c3c(ccc2c2ccccc12)OCN(Cc1cccc(Cl)c1)C3 the results were Polio RdRp inh 85*.
Screening CN(C(=S)NCc1ccc2c(c1)OCO2)C1CCS(=O)(=O)C1 (stereo not given) returned Polio RdRp inh 88*, MbtI inh 84*, AID504770 -0.6 and MenB inh -1.
Screening NC(=O)C1CCN(Cc2ccccc2)CC1 returned Polio RdRp inh 100, MbtI inh -14, AID504770 -0.1 and MenB inh -1.
Screening O=C1OC(c2cccs2)=N/C1=C\c1cccc(F)c1 returned Polio RdRp inh 88*, MbtI inh 95 and AID504770 -0.2.
Screening O=S(=O)(NC1=NCCS1)c1ccc(N=NN2CCCCC2)cc1 returned Polio RdRp inh 102, MbtI inh -15, AID504770 -1.3 and MenB inh -12.
NC(=S)NNc1ccc(S(N)(=O)=O)cc1 was read as Polio RdRp inh 101, MbtI inh 51*, AID504770 -0.5 and MenB inh 3.

Compound activity: PubChem, ICCB-Longwood Screening Facility, Harvard Medical School
